Data from the supplement of paper PMC6555819.

How the values were obtained:
Assay in all cases: PBM binding z-score (relative to random genomic background probes); higher = stronger binding; sequences stand for … in GC…GCGATTGACAGCGTAGAATGAAGG
[1] = tested on: FXR:RXRa (NR concentration 270 nM, RXRa partner concentration 90 nM)
How it was run: (§1)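 Probes were double-stranded and carried 34-nt variable regions with direct-repeat seeds, single-nucleotide variants, half-site ablations and random human genomic background sequences, printed on custom Agilent 4×180K protein-binding microarrays. Arrays were incubated 1 h with ligand-free nuclear receptor dimers in PBS pH 7.4, 2% milk, 0.02% Triton X-100, 1 mM DTT, 0.2 mg/mL BSA and 0.4 mg/ml salmon testes DNA. Antibodies against each partner (one per run) detected binding, and scanned fluorescence was regression-normalized. Binding z-scores use the random background probes as reference.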

[2] = tested on: LXRa:RXRa (NR concentration 270 nM, RXRa partner concentration 90 nM)
How it was run: as §1

[3] = tested on: LXRa homodimer (NR concentration 270 nM)
How it was run: as §1

[4] = tested on: LXRb:RXRa (NR concentration 270 nM, RXRa partner concentration 90 nM)
How it was run: as §1

[5] = tested on: LXRb homodimer (NR concentration 270 nM)
How it was run: as §1

[6] = tested on: PPARa:RXRa (NR concentration 270 nM, RXRa partner concentration 90 nM)
How it was run: as §1

[7] = tested on: PPARg:RXRa (NR concentration 180 nM, RXRa partner concentration 90 nM)
How it was run: as §1

[8] = tested on: PPARg:RXRa 270nM:90nM, anti-RXR (NR concentration 270 nM, RXRa partner concentration 90 nM)
How it was run: as §1

[9] = tested on: PPARg:RXRa 30nM:10nM, anti-RXR (NR concentration 30 nM, RXRa partner concentration 10 nM)
How it was run: as §1

[10] = tested on: PPARg:RXRa 90nM:30nM, anti-RXR (NR concentration 90 nM, RXRa partner concentration 30 nM)
How it was run: as §1

[11] = tested on: PPARg:RXRa DBDmut IVT, anti-RXR (DBD mutation: RXRa K156A/R161A, NR concentration 270 nM, RXRa partner concentration 90 nM)
How it was run: as §1

[12] = tested on: PPARg:RXRa IVT, anti-PPARg (NR concentration 270 nM, RXRa partner concentration 90 nM)
How it was run: as §1

[13] = tested on: PPARg DBDmut:RXRa IVT, anti-PPARg (DBD mutation: PPARg1 K132A/R137A, NR concentration 270 nM, RXRa partner concentration 90 nM)
How it was run: as §1

[14] = tested on: PPARg DBDmut IVT, anti-PPARg (DBD mutation: PPARg1 K132A/R137A, NR concentration 270 nM)
How it was run: as §1

[15] = tested on: PPARg homodimer (NR concentration 180 nM)
How it was run: as §1

[16] = tested on: PXR:RXRa (NR concentration 270 nM, RXRa partner concentration 90 nM)
How it was run: as §1

[17] = tested on: PXR homodimer (NR concentration 270 nM)
How it was run: as §1

[18] = tested on: RARa:RXR (NR concentration 270 nM, RXRa partner concentration 90 nM)
How it was run: as §1

[19] = tested on: RARa homodimer (NR concentration 270 nM)
How it was run: as §1

[20] = tested on: RARb:RXRa (NR concentration 270 nM, RXRa partner concentration 90 nM)
How it was run: as §1

Work on AACTCTAGGTAACCAAGTTCAGTGAATGCCGAAC yielded a PBM binding z-score [1] of 0.211, a PBM binding z-score [2] of 0.537 and a PBM binding z-score [3] of 0.474. The PBM binding z-score [4] was 0.24, the PBM binding z-score [5] was 0.213 and the PBM binding z-score [6] was 0.878. For the same sequence, the PBM binding z-score [7] was 0.528, the PBM binding z-score [8] was 0.367 and the PBM binding z-score [9] was -0.222. For the same sequence, the PBM binding z-score [10] was 0.0109, the PBM binding z-score [11] was 3.59 and the PBM binding z-score [12] was 2.39. For the same sequence, the PBM binding z-score [13] was -0.137, the PBM binding z-score [14] was 0.215 and the PBM binding z-score [15] was 0.0478. It also gave a PBM binding z-score [16] of 1.69, a PBM binding z-score [17] of 1.29 and a PBM binding z-score [18] of 0.617. The PBM binding z-score [19] was 0.354 and the PBM binding z-score [20] was 0.858.
TCATATAGGCAAACAGGTGAAAGTCCGTAAGTTA showed a PBM binding z-score [1] of 0.489, a PBM binding z-score [2] of 0.602 and a PBM binding z-score [3] of -0.0652. The PBM binding z-score [4] was 0.614, the PBM binding z-score [5] was -0.318 and the PBM binding z-score [6] was 1.33. The PBM binding z-score [7] was 0.726, the PBM binding z-score [8] was 2.34 and the PBM binding z-score [9] was 3.4. For the same sequence, the PBM binding z-score [10] was 2.91, the PBM binding z-score [11] was 2.62 and the PBM binding z-score [12] was 1.42. It also gave a PBM binding z-score [13] of 0.461, a PBM binding z-score [14] of 0.241 and a PBM binding z-score [15] of 0.782. For the same sequence, the PBM binding z-score [16] was 0.517, the PBM binding z-score [17] was 0.177 and the PBM binding z-score [18] was 0.939. The PBM binding z-score [19] was 0.994 and the PBM binding z-score [20] was 0.119.
In the case of CCTACTGGGCCATCAGGTCATTGACATCAACGTT, the PBM binding z-score [1] was 2.17, the PBM binding z-score [2] was 1.67 and the PBM binding z-score [3] was 1.29. For the same sequence, the PBM binding z-score [4] was 2.01, the PBM binding z-score [5] was -0.379 and the PBM binding z-score [6] was 2.7. For the same sequence, the PBM binding z-score [7] was 3.12, the PBM binding z-score [8] was 3.54 and the PBM binding z-score [9] was 1.46. It also gave a PBM binding z-score [10] of 2.55, a PBM binding z-score [11] of 4.78 and a PBM binding z-score [12] of 5.02. The PBM binding z-score [13] was 0.0284, the PBM binding z-score [14] was 0.33 and the PBM binding z-score [15] was 1.3. For the same sequence, the PBM binding z-score [16] was 1.67, the PBM binding z-score [17] was 0.415 and the PBM binding z-score [18] was 2.15. It also gave a PBM binding z-score [19] of 0.278 and a PBM binding z-score [20] of 2.09.
Work on CCTACTGGGCCACGACAGGTCATTGATTCAGTGA yielded a PBM binding z-score [1] of 0.777, a PBM binding z-score [2] of 2.99 and a PBM binding z-score [3] of 1.75. The PBM binding z-score [4] was 1.48, the PBM binding z-score [5] was -0.349 and the PBM binding z-score [6] was 2.68. For the same sequence, the PBM binding z-score [7] was 2.81, the PBM binding z-score [8] was 2.84 and the PBM binding z-score [9] was 0.448. For the same sequence, the PBM binding z-score [10] was 1.68, the PBM binding z-score [11] was 5.23 and the PBM binding z-score [12] was 5.51. The PBM binding z-score [13] was 1.69, the PBM binding z-score [14] was -0.106 and the PBM binding z-score [15] was 0.946. For the same sequence, the PBM binding z-score [16] was 1.97, the PBM binding z-score [17] was 0.00199 and the PBM binding z-score [18] was 2.15. It also gave a PBM binding z-score [19] of -0.183 and a PBM binding z-score [20] of 2.01.
CTCGCAAGGTCGGTTGAGGTGAGTATACGGATAA was tested, and the PBM binding z-score [1] was 0.755, the PBM binding z-score [2] was 0.469 and the PBM binding z-score [3] was -0.26. It also gave a PBM binding z-score [4] of 0.374, a PBM binding z-score [5] of -0.72 and a PBM binding z-score [6] of 1.3. The PBM binding z-score [7] was -0.0433, the PBM binding z-score [8] was 0.131 and the PBM binding z-score [9] was -0.357. For the same sequence, the PBM binding z-score [10] was -0.159, the PBM binding z-score [11] was -0.323 and the PBM binding z-score [12] was 0.241. For the same sequence, the PBM binding z-score [13] was -0.57, the PBM binding z-score [14] was -0.227 and the PBM binding z-score [15] was -0.181. The PBM binding z-score [16] was 1.73, the PBM binding z-score [17] was -0.0452 and the PBM binding z-score [18] was 1.19. The PBM binding z-score [19] was -0.537 and the PBM binding z-score [20] was 1.77.
Work on TGAATGAGGTTATAAGATCAGGCAACGTTGCAAA yielded a PBM binding z-score [1] of 1.34, a PBM binding z-score [2] of 1.51 and a PBM binding z-score [3] of -0.418. It also gave a PBM binding z-score [4] of 1.22, a PBM binding z-score [5] of -0.11 and a PBM binding z-score [6] of 2.69. It also gave a PBM binding z-score [7] of 1.48, a PBM binding z-score [8] of 2.02 and a PBM binding z-score [9] of 1.21. The PBM binding z-score [10] was 1.73, the PBM binding z-score [11] was 0.78 and the PBM binding z-score [12] was 1.81. It also gave a PBM binding z-score [13] of 1.1, a PBM binding z-score [14] of 0.207 and a PBM binding z-score [15] of 0.125. It also gave a PBM binding z-score [16] of 0.75, a PBM binding z-score [17] of -0.349 and a PBM binding z-score [18] of 1.52. The PBM binding z-score [19] was 0.212 and the PBM binding z-score [20] was 1.24.
Work on CTCGAAAGGTCGGTTGAGGTGATTATACGGATAA yielded a PBM binding z-score [1] of 2.6, a PBM binding z-score [2] of 1.84 and a PBM binding z-score [3] of -0.0507. It also gave a PBM binding z-score [4] of 1.68, a PBM binding z-score [5] of -0.13 and a PBM binding z-score [6] of 2.79. For the same sequence, the PBM binding z-score [7] was 0.571, the PBM binding z-score [8] was 1.14 and the PBM binding z-score [9] was 0.341. It also gave a PBM binding z-score [10] of 0.688, a PBM binding z-score [11] of 0.246 and a PBM binding z-score [12] of 0.642. The PBM binding z-score [13] was 0.351, the PBM binding z-score [14] was 0.785 and the PBM binding z-score [15] was 1.2. For the same sequence, the PBM binding z-score [16] was 3.74, the PBM binding z-score [17] was 0.3 and the PBM binding z-score [18] was 2.2. It also gave a PBM binding z-score [19] of 0.287 and a PBM binding z-score [20] of 2.85.
